Source: PubChem BioAssay
Compounds with a hit are over-represented: about 2.4% of the library has one in this group of screens.
D2 PAM-1 = positively modulates the human D2 dopamine receptor allosterically; potentiation, % at 10 µM; P14416; HEK293 T-REx D2, calcium flux, EC20 dopamine potentiation; 340,000 tested, 0.34% active;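 active = potentiation over 3 SD above the plate norm, cut at about 30% in these data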; also: 0% is about no effect
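Using a no-wash calcium dye in inducible, force-coupled HEK293 Trex cells expressing D2, we tracked fluorescence each second for 180 s after compound, then for 180 s after EC20 dopamine to detect augmented signalling.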
D2 PAM-2 = positive allosteric modulators of human D2 dopamine receptor; P14416; DiscoveRx D2 beta-arrestin cells, luminescence, 90 min; 100% = 57 uM dopamine signal; potentiation, % (test concentration not listed); 360,000 tested, 0.23% active; AID 624464; in the data active = potentiation above about 50%
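D2 cells co-treated with compound plus 50 nM dopamine (EC20) for 90 min at 37 deg C to detect potentiation. Beta-arrestin recruitment was read as enzyme-fragment luminescence after 1 h at ambient temperature. Full response was set by 57 uM dopamine.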
D2 antagonist = antagonizes the human D2 dopamine receptor | P14416 | HEK293 TREx D2 cells, calcium flux, dopamine EC80 | inhibition, % at 10 µM | 340,000 tested, 2% active | AID 485344; in the data active = inhibition above about 30%; inactive = below that, where a call was filed; also: 0% is about no effect
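Calcium mobilization kinetics were recorded at 1 s intervals in tetracycline-induced HEK293 T-REx D2 cells, first for 180 s after compound addition and then 180 s after EC80 dopamine.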
D2 ag-1 = agonists of human D2 dopamine receptor (beta-arrestin). DiscoveRx PathHunter D2 beta-arrestin, luminescence, 90 min; 100% = 57 uM dopamine signal. AID 624465. activation, % (concentration not given with the values). P14416. 360,000 tested, 0.084% active; in the data active = activation above about 40%
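Agonist mode: compounds alone added to overnight-plated D2 PathHunter cells for 90 min at 37 C, with 57 uM final dopamine (EC100) defining full response. Beta-arrestin recruitment detected by chemiluminescent reagent, read after 1 h at ambient temperature.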
D2 ag-2 = activates the human D2 dopamine receptor | P14416 | HEK293 T-REx D2 cells, calcium flux agonist mode | activation, % at 2 µM | 340,000 tested, 0.53% active;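 active = activation over 3 SD above normal in the single-dose calcium agonist read, cut at about 30% in these data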; also: 0% is about no effect
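In this primary screen, compounds producing a positive calcium signal within 180 s of addition to tetracycline-induced, force-coupled HEK293 Trex D2 cells are flagged; cells are dye-loaded with a no-wash calcium kit beforehand.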
D3 arrestin ag = activates human D3 dopamine receptor beta-arrestin recruitment; Potency, µM (highest dose often 76.9 µM), for inactives: top-dose activation, usual class: activators; DiscoveRx D3 beta-arrestin cells, luminescence, 90 min; 2,300 tested, 4% active; shares compounds with D2 ag-2;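 also: potency is read from the fitted curve at half-maximal effect; 100% = dopamine control response; nearly all actives have a fitted effect of over 70% in size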
Target sequence (P35462 whole entry, looked up): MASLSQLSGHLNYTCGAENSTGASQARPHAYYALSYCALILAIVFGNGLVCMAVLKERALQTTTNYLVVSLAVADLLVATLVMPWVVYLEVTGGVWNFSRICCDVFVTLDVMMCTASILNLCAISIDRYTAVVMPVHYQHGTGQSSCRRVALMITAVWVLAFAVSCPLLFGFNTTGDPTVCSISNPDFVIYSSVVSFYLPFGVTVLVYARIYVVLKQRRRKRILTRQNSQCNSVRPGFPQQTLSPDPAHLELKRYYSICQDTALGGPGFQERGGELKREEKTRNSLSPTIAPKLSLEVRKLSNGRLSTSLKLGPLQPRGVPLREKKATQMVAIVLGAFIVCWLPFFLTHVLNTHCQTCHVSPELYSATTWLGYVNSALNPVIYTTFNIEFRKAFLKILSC
D2 ag-3 = counter-screen for D3 agonists: human D2 dopamine receptor agonism. shares compounds with D2 ag-2. DiscoveRx PathHunter D2 beta-arrestin, luminescence, 90 min; response scale: percent relative to full dopamine signal. Potency, µM (doses to about 76.9 µM), for the others: at the highest dose activation, hits mostly activators. 2,300 tested, 5.9% active. AID 720507; also: potency is read from the fitted curve at half-maximal effect; % of control where 0% means no effect; nearly all actives have a fitted effect of over 70% in size
Numbers without * were called inactive. Unless noted, calls follow the shape of the dose curve; as a rule, active = well fitted activation curve with a large enough effect; inconclusive = small, poorly fitted or top-dose-only effect; inactive = flat fitted curve, though single readings scatter.

What do the screens show for `CCN(C(=O)CCS(=O)(=O)c1cc(Br)cc2c1N(C(=O)C1CC1)CC2)c1cccc(C)c1`?
D2 PAM-1: 1; D2 ag-2: 0

Results for CCN(CC)S(=O)(=O)c1cccc(C(=O)N/N=C2\CC(=O)CC(C)(C)C2)c1 ?
D2 PAM-1: -17; D2 PAM-2: 4; D2 antagonist: -16; D2 ag-1: 0; D2 ag-2: 1; D3 arrestin ag: -3%; D2 ag-3: 2%

How did Cc1c(Cl)cccc1NC(=O)CCN1CCCCCC1 do in these assays?
D2 PAM-1: -17; D2 PAM-2: -29; D2 antagonist: 21; D2 ag-1: -3; D2 ag-2: 0

What do the screens show for `O=C(CN1CCN(c2ccccn2)CC1)Nc1cc(F)ccc1F`?
D2 PAM-1: -18; D2 PAM-2: 2; D2 antagonist: 22; D2 ag-1: 11; D2 ag-2: 50*; D3 arrestin ag: 15%; D2 ag-3: 15%

How did Cn1cc(-c2nnnn2-c2ccc(Cl)cc2)c(=O)c2ccccc21 do in these assays?
D2 PAM-1: -3; D2 PAM-2: -7; D2 antagonist: -10; D2 ag-1: -3; D2 ag-2: 0

What do the screens show for `Cn1cnc(S(=O)(=O)N2CCN(C(c3ccccc3)c3ccccc3)CC2)c1`?
D2 PAM-1: 8; D2 PAM-2: -3; D2 antagonist: -8; D2 ag-1: -8; D2 ag-2: 1

Results for CCCCN(C(=O)c1ccc(N2C(=O)c3ccccc3C2=O)cc1)c1c(N)n(CC(C)C)c(=O)[nH]c1=O ?
D2 PAM-1: 4; D2 PAM-2: 19; D2 antagonist: -13; D2 ag-1: -2; D2 ag-2: 0; D3 arrestin ag: 0%; D2 ag-3: 27%

Results for CCN(CC(=O)Nc1ccc(OC)cc1)C(=O)Cc1ccc(OC)c(S(=O)(=O)N2CCOCC2)c1 ?
D2 PAM-1: -8; D2 PAM-2: -7; D2 antagonist: 15; D2 ag-1: -1; D2 ag-2: -1; D3 arrestin ag: -7%; D2 ag-3: -1%

Results for CN(C)S(=O)(=O)n1cnc([C@@H]2[C@@H]3C(=O)OC[C@@H]3C[C@]23N=CN(Cc2ccccc2)C3=O)c1 ?
D2 PAM-1: 8; D2 PAM-2: -5; D2 antagonist: 31*; D2 ag-1: 1; D2 ag-2: 0; D3 arrestin ag: -2%; D2 ag-3: -4%

What do the screens show for `COc1ccc(CCNC(=S)NCCc2ccc(OC)c(OC)c2)cc1OC`?
D2 PAM-1: 7; D2 PAM-2: -5; D2 antagonist: 1; D2 ag-1: -1; D2 ag-2: -1

Results for CCOC(=O)CCc1c(C(=O)OCC)[nH]c(CC)c1C(=O)OCc1ccccc1 ?
D2 PAM-1: -2; D2 PAM-2: 1; D2 antagonist: 7; D2 ag-1: -7; D2 ag-2: 0; D3 arrestin ag: -3%; D2 ag-3: -3%

What do the screens show for `COc1ccccc1N1CCN(CCCNC(=O)Nc2ccccc2C)CC1`?
D2 PAM-1: -26; D2 PAM-2: -12; D2 antagonist: 87*; D2 ag-1: 2; D2 ag-2: 23; D3 arrestin ag: -12%; D2 ag-3: 3%

Results for O=C(NCC(c1ccco1)N1CCN(c2ccccc2)CC1)c1ccco1 (configuration not stated) ?
D2 PAM-1: -8; D2 PAM-2: 10; D2 antagonist: 40*; D2 ag-1: 13; D2 ag-2: 12; D3 arrestin ag: inconclusive; D2 ag-3: inconclusive

How did COc1cc(C#N)ccc1OCC(=O)Nc1cccc(S(=O)(=O)N(C)c2ccccc2)c1 do in these assays?
D2 PAM-2: -6; D2 ag-1: 9

How did COc1ccccc1C(=O)OCc1cc(=O)n2nc(C3CC3)sc2n1 do in these assays?
D2 PAM-1: -11; D2 ag-2: 1

Results for COc1ccccc1NS(=O)(=O)c1ccc(C(=O)N2CCCC(C(F)(F)F)C2)cc1 (configuration not stated) ?
D2 PAM-1: -15; D2 PAM-2: -5; D2 antagonist: 13; D2 ag-1: 0; D2 ag-2: -1; D3 arrestin ag: 2%; D2 ag-3: -2%

What do the screens show for `O=c1c2c(nc3cc(-c4ccccc4)[nH]n13)CCC2`?
D2 PAM-1: -4; D2 PAM-2: -9; D2 antagonist: -19; D2 ag-1: 1; D2 ag-2: 0

Results for CC1CCCCN1Cc1ccc(-c2nnn(CC(=O)NC3CCCCC3)n2)cc1 (configuration not stated) ?
D2 PAM-1: -19; D2 PAM-2: -2; D2 antagonist: -14; D2 ag-1: -1; D2 ag-2: 50*; D3 arrestin ag: -9%; D2 ag-3: -6%

Results for COc1ccccc1N1CCN(C(=O)CCc2nnc3n(C)c(=O)c4sccc4n23)CC1 ?
D2 PAM-1: 0; D2 ag-2: 0

How did CCOC(=O)CNC=C(C(=O)OCC)C(=O)OCC do in these assays?
D2 PAM-1: 15; D2 PAM-2: 8; D2 antagonist: -4; D2 ag-1: -2; D2 ag-2: -1

What do the screens show for `Cc1ccc(NC(=O)C(C)SCC(=O)Nc2ccc(F)cc2)cc1S(=O)(=O)N1CCOCC1` (configuration not stated)?
D2 PAM-1: -16; D2 PAM-2: -30; D2 antagonist: 8; D2 ag-1: -6; D2 ag-2: 0

How did CN(CC(=O)Nc1ccc(F)cc1)C(=O)CSc1ccc2c(c1)OCCO2 do in these assays?
D2 PAM-1: -16; D2 PAM-2: -2; D2 antagonist: 9; D2 ag-1: -2; D2 ag-2: 0

How did Cc1ccccc1OCCC(=O)OCC(=O)NNC(=O)c1cccs1 do in these assays?
D2 PAM-2: -4; D2 ag-1: 6; D3 arrestin ag: -5%; D2 ag-3: 4%

How did COc1ccccc1N1CCN(CCCCOc2ccc(C)cc2C)CC1 do in these assays?
D2 PAM-1: -29; D2 PAM-2: 0; D2 antagonist: 82*; D2 ag-1: 10; D2 ag-2: 62*; D3 arrestin ag: 3%; D2 ag-3: 7%
